# Test results: PubChem BioAssay AID1117361 (Southern Research Institute, 2015)
# About 900 (25%) of roughly 3,600 compounds were called active. The rule behind the calls is not given here. Not all results are given here. Potency and affinity values are given separately.
# Target: Protein Tat (Human immunodeficiency virus type 1 group M subtype B (isolate HXB2)) (UniProt P04608)
# Experiment: inhibitors of Tat binding to TAR RNA, dose response, counter-screen for Vif-APOBEC3G degradation inhibitor project, biochemical, fluorescence polarization, FAM-labeled TAR RNA (AID 1117361)
# Conditions: outcome: dose series up to 100 µM unless noted; series mostly up to 100 µM; inhibition: at the top concentration
Structure (SMILES),inhibition,outcome
CCCCn1c(CCNC(=O)CC)nc2ccccc21,2.7% (inactive),–
CCC(C)(C)NC(=O)C(c1ccc(F)cc1)N(Cc1ccco1)C(=O)c1cnccn1 (stereo unspecified),–,inactive
CC(OC(=O)c1cccnc1)C(=O)NCc1ccc2c(c1)OCO2 (stereo unspecified),–,inactive
O=C(COC(=O)c1ccccc1Br)Nc1nnc(-c2ccccc2)o1,–,inactive
Cc1cc(C)cc(NC2=CC(=O)CC(c3ccco3)C2)c1 (stereo unspecified),2.47% (inactive),–
O=C(O)CCCC(=O)NCCc1cccc(Cl)c1,3.41% (inactive),–
COc1ccc(CSc2nnnn2C)cc1F,–,inactive
COc1ccc(OC)c(C(=O)CSc2nnnn2C)c1,–,inactive
CCOC(=O)C1(CCOC)CCN(Cc2cnc(-c3cccc(C)c3)nc2)CC1,–,inactive
CCOC(=O)c1c(C)[nH]c(C(=O)COC(=O)CSCC(=O)N(CC)CC)c1C,5.41% (inactive),–
Cc1ccc(NCc2nnc(SCc3ccc(C#N)cc3)n2Cc2ccco2)c(C)c1,11.5% (inactive),–
Cc1ccc(-c2csc(NC(=O)c3ccc(-c4ccccc4)cc3)n2)o1,5.41% (inactive),–
c1ccc(Nc2ccccn2)cc1,0.68% (inactive),–
CN(Cc1nc(-c2cccnc2)no1)S(=O)(=O)c1ccccc1,1.35% (inactive),–
Cc1cccc2c1c1ccc3c(c1n2C)C(=O)C=CC3=O,11% (inactive),–
CCOC(=O)c1csc(N)c1-c1ccc([N+](=O)[O-])cc1,–,inactive
CCOc1ccc(NC(=O)C2CCCN(S(=O)(=O)c3c(C)nn(C)c3C)C2)cc1 (stereo unspecified),1.65% (inactive),–
COc1ccccc1N1CCN(C(=O)c2oc3cc(C)c(C)cc3c2C)CC1,–,inactive
CC(C)c1ccc(-c2nc(N3CCCCCC3)nc3n[nH]c(N)c23)cc1,–,inactive
Cc1ccc(S(=O)(=O)N(CC(=O)NCCC2=CCCCC2)Cc2ccccc2F)cc1,–,inactive
O=[N+]([O-])c1ccc2c(c1)S(=O)c1ccccc1-2 (stereo unspecified),–,inactive
COC(=O)CSc1nc2cc(C)cc(C)c2cc1C#N,4.09% (inactive),–
COc1cccc(C(=O)Nc2nc3c(s2)CN(C)CC3)c1,10.1% (inactive),–

Structure (SMILES),inhibition,outcome
NC(=S)N=Nc1c(O)n(C2OC(=O)c3ccccc32)c2ccccc12 (stereo unspecified),3.41% (inactive),–
CCOc1ccccc1C(=O)NCC(=O)OCC(=O)NCCc1ccc(S(N)(=O)=O)cc1,10.1% (inactive),–
COC(=O)c1c(C)[nH]c(C=O)c1-c1ccccc1,–,inactive
COC(=O)C(O)(CC(=O)c1ccc(OC)cc1)C(F)(F)F (stereo unspecified),2.03% (inactive),–
CCCC(NCC(=O)Nc1ccccc1C(=O)NC1CC1)c1ccccc1 (stereo unspecified),–,inactive
O=C(C1CCC(CNS(=O)(=O)c2cccc3cccnc23)CC1)N1CCCC1 (stereo unspecified),–,inactive
COc1ccc(NC(=O)C2CCCN2S(=O)(=O)c2cccc3cccnc23)c(OC)c1 (stereo unspecified),0.68% (inactive),–
O=C(Nc1ccc(-c2noc(-c3cccs3)n2)cc1)c1cccnc1,2.05% (inactive),–
COc1ccc(-c2nc(C(N)=O)c3[nH]c(=O)n(-c4cccc(Cl)c4)c3n2)cc1OC,2.7% (inactive),–
O=c1cc(-c2ccc(O)cc2)oc2cc(O)c(C3OC(CO)C(O)C(O)C3O)c(O)c12 (stereo unspecified),21.4% (inactive),–
CSCCC(NC(=O)C1CCC(C)CC1)C(=O)NCc1ccco1 (stereo unspecified),6.82% (inactive),–
Cc1ccc(-n2c(SCC(N)=O)nc3c([nH]c4ccccc43)c2=O)cc1,1.35% (inactive),–
CN1C(=O)c2ccccc2C(C(=O)O)C1c1cccc(F)c1 (stereo unspecified),1.36% (inactive),–
Cc1cc(O)c(C(C)C)cc1N=Cc1ccc([N+](=O)[O-])cc1,–,inactive
Cc1ccc(-n2ncc3c(=O)[nH]cnc32)c(C)c1,–,inactive
O=C(NC1CCCCC1)C(c1ccc(Cl)cc1)N(C(=O)c1ccccn1)c1cccnc1 (stereo unspecified),–,inactive
COc1ccccc1NC(=O)c1cc2ccc(O)cc2o/c1=N\O,–,inactive
CCOC(=O)CSc1nnc(CNC(=O)c2cc(OC)c(OC)c(OC)c2)n1C,–,inactive
COC(=O)CSc1nnc(CNC(=O)Cc2ccccc2)n1-c1ccccc1OC,1.36% (inactive),–
CCOc1ccc(OCCOc2cccc(C(F)(F)F)c2)cc1,4.05% (inactive),–
Cn1c(CN2CCOCC2)nc2cc(NC(=O)c3ccc(F)cc3)ccc21,4.77% (inactive),–
C/C(=C1\SC(N2CCOCC2)=NC1=O)c1ccccc1,–,inactive
O=C1N=C(N2CCOCC2)SC1=Cc1ccco1,6.35% (inactive),–

Structure (SMILES),inhibition,outcome
COc1cccc(/C=C2\SC(N)=NC2=O)c1OS(=O)(=O)c1ccccc1,–,inactive
COc1cccc(-c2nc3n(n2)C(c2cccs2)C(C(=O)Nc2cccnc2)=C(C)N3)c1 (stereo unspecified),–,inactive
O=C(CCc1ccccc1)NNC(=S)NCCc1ccccc1,–,inactive
Cc1cc(C(C)(C)C)ccc1OCCN(C)C,0.68% (inactive),–
COCCn1c(Sc2ccc(C)cc2)nc2c1c(=O)[nH]c(=O)n2C,–,inactive
Nc1nc(Cl)cc(N2CCC(c3cc(-c4ccc(Cl)cc4Cl)n[nH]3)CC2)n1,–,inactive
CCOC(=O)N1CCN(S(=O)(=O)c2ccc3c(c2)C(C)C(=O)N3)CC1 (stereo unspecified),8.25% (inactive),–
O=C(Nc1ccc2oc(=O)ccc2c1)c1ccc(-c2ccc(Cl)cc2)o1,16.4% (inactive),–
COc1cccc(/C=N/n2c(N)c(S(=O)(=O)c3cccs3)c3nc4ccccc4nc32)c1,8.11% (inactive),–
COc1ccc(S(=O)(=O)N2CCN(C(=O)c3cc(-c4ccccc4OC)n[nH]3)CC2)cc1,1.67% (inactive),–
CCCN(C(=S)Nc1ccccc1)C1CCS(=O)(=O)C1 (stereo unspecified),–,inactive
COc1cccc(C2NC(=O)NC(O)(C(F)(F)F)C2C(=O)c2cccnc2)c1OC (stereo unspecified),12.8% (inactive),–
CCn1c(COc2ccc3c(c2)OCO3)nnc1SCC(=O)c1ccc(Cl)cc1,3.41% (inactive),–
Nc1cccc(-c2nc3ccc(N)cc3s2)c1,3.38% (inactive),–
Cc1[nH]n(-c2nc(-c3ccccc3F)cc(=O)[nH]2)c(=O)c1CCO,–,inactive
NC(=O)C1Cc2ccccc2CN1C(=O)c1nn(Cc2ccccc2)c(=O)c2ccccc12 (stereo unspecified),–,inactive
COc1ccc(C2Nc3ccccc3C(=O)N2c2ccc(Cl)cc2)cc1Cn1cc([N+](=O)[O-])cn1 (stereo unspecified),–,inactive
COc1ccc(/C=N/NC(=O)CN2CCN(Cc3ccccc3)CC2)cc1Br,8.25% (inactive),–
Cc1ccc(S(=O)(=O)N=Nc2c(O)[nH]c3ccccc23)cc1,17.1% (inactive),–
CN(C)c1ccc(/C=N\NC(=O)c2csnn2)cc1,2.03% (inactive),–
COc1ccc(S(=O)(=O)N2CCC(C(=O)NCc3ccco3)CC2)cc1,15.5% (inactive),–
CCC(Cc1ccccc1)NC(=O)C1CCN(S(=O)(=O)c2c(C)noc2C)CC1 (stereo unspecified),2.73% (inactive),–
COc1ccc(OCCNS(=O)(=O)c2ccccc2)cc1,–,inactive

Structure (SMILES),inhibition,outcome
CN1CCN(c2ccccc2NC(=O)C(Cc2ccccc2)n2cccc2)CC1 (stereo unspecified),2.73% (inactive),–
CCCCNC(=O)c1onc(CSc2cccc(OCC)c2)c1C(=O)O,–,inactive
COc1cccc(Cn2nnc(C(=O)NCCc3ccc(Cl)cc3)c2N)c1,5.41% (inactive),–
COc1cccc(-c2nn(C)c3sc(C(=O)Nc4ccc5c(c4)OCCO5)cc23)c1,4.47% [at 50 µM] (inactive),–
Cc1nc(N)nc(C)c1Cc1ccccc1,2.73% (inactive),–
CCOC(=O)C1=C(N)OC2=C(C(=O)CCC2)C1c1ccc(C)s1 (stereo unspecified),5.46% (inactive),–
O=C(O)Cc1ccc(C(=O)c2ccccc2)s1,–,inactive
CCS(=O)(=O)N1CCN(C(=O)CC(C)C)CC1,0.68% (inactive),–
Cn1c(-c2ccc(Cl)cc2)ccc(C#N)c1=O,4.73% (inactive),–
CCOC(=O)N1CCN(C(=O)c2cnc3n(c2=O)CCS3)CC1,5.41% (inactive),–
CCOC(=O)c1c(NC(=O)C(C)N2CCN(C(=O)c3ccco3)CC2)sc2c1CCCC2 (stereo unspecified),5.46% (inactive),–
Nc1nc(SCc2ccccc2Cl)n[nH]1,–,inactive
Cn1c(CSc2nnc(SCc3ccccc3)s2)nc2ccccc21,2.05% (inactive),–
c1ccc(-n2c(SCc3ccncc3)nnc2-c2ccco2)cc1,24.3% (inactive),–
Nc1ccccc1-c1nnc(SCc2ccccc2Cl)[nH]c1=O,23.2% (inactive),–
O=C(c1ccc(F)cc1)N1CCC(C(=O)N(Cc2ccccc2)c2ccccc2)CC1,6.6% (inactive),–
CCCCNC(=O)Oc1cccc(N2CCCC2=O)c1,2.7% (inactive),–
COCCn1c(N)c(NCc2ccccc2)c(=O)n(CC(=O)Nc2cc(C)ccc2C)c1=O,3.41% (inactive),–
COc1ccc(C(C)=O)cc1CN1C(=O)NC2(CCCC2)C1=O,–,inactive
COc1ccc(S(=O)(=O)N2CCC(NC(=O)OCc3c(Cl)cccc3Cl)CC2)cc1,–,inactive
CN1CCN(S(=O)(=O)c2ccc(NC(=O)Nc3cccc(Cl)c3)cc2)CC1,0.68% (inactive),–
O=C(CSCc1ccc(Br)cc1)NC1CC1,14.8% (inactive),–
Oc1ccc(/C=C/c2cc(O)cc(O)c2)cc1,–,inactive

Structure (SMILES),inhibition,outcome
COc1ccc(F)cc1S(=O)(=O)Nc1cc2c3c(c1)CC(=O)N3CCC2,4.34% (inactive),–
CCC(C)NC(=O)CSc1nc2n[nH]c(C)c2c(=N)n1-c1ccc(OC)cc1 (stereo unspecified),3.41% (inactive),–
CN1C(=O)C2(C(C#N)=C(N)Oc3c2oc(CO)cc3=O)c2ccccc21 (stereo unspecified),2.7% (inactive),–
CCOC(=O)C1=C(C)OC(N)=C(C#N)C1c1cc(Cl)c(OCC(N)=O)c(OC)c1 (stereo unspecified),18.9% (inactive),–
Cc1ccc(-c2csc(NC(=O)Cc3cccs3)n2)cc1C,2.05% (inactive),–
Cc1nc2ccc(NC(=O)Cc3cccs3)cc2s1,19.8% (inactive),–
COC(=O)c1ccccc1NC(=O)CNC(=O)c1ccc(OC)cc1,–,inactive
O=C(Cc1cccs1)Nc1cccc(-c2nc3ccccc3o2)c1,–,inactive
COC(=O)C1=C(CSc2nc3ccccc3o2)NC(=O)NC1c1cc(C)ccc1C (stereo unspecified),1.36% (inactive),–
COc1ccc(NS(=O)(=O)c2cc(N=Nc3c(O)[nH]c(=O)[nH]c3=O)ccc2Cl)cc1,–,inactive
CC1(C)C2CCC1(C)C(OC(=O)C[n+]1ccccc1)C2 (stereo unspecified),1.65% (inactive),–
CC(=O)Nc1nnc(SCC(=O)N2CCCc3ccccc32)s1,–,inactive
CCc1ccccc1NC(=O)N1CCc2ccccc21,–,inactive
COc1ccc(-c2nc(CS(=O)CC(=O)NC3CCCc4ccccc43)c(C)o2)cc1OC (stereo unspecified),10.1% (inactive),–
O=S(=O)(c1ccc(Br)s1)N1CCCCC1,4.73% (inactive),–
Cc1ccc(S(=O)(=O)N2CCCC(C(=O)O)C2)s1 (stereo unspecified),–,inactive
CCN(CC)CCNC1=NCCn2c1cc1cc(OC)ccc12,5.46% (inactive),–
CCc1noc(N)c1C(=O)Nc1ccc(F)c(Cl)c1,3.38% (inactive),–
CCNC(=O)NC(=O)C(C)OC(=O)c1oc2ccc(OCC)cc2c1C (stereo unspecified),–,inactive
